High-throughput results: PubChem, several laboratories
Shown are actives, neighbours in structure and some others; about 1.6% of the full set was active somewhere.
PfHsp40 yeast – rescue of PfHsp40-mediated yeast toxicity; S. cerevisiae expressing PfHsp40, growth rescue, ATP luminescence; growth rescue, % at 12.5 µM; actives 0.68% (n = 340,000); AID 504582; in the data active means growth rescue above about 28%, passing the limit was not always enough;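 further: yeast W303a lacking pdr1 and pdr3 grown in galactose medium; growth measured after three days at 30 °C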
CCHF vOTU inh – blocks the CCHF virus ovarian tumor domain protease. CCHFV vOTU protease, Pep-AMC fluorescence. AID 651958. actives 0.55% (n = 370,000). inhibition, % at 11.5 µM; in the data active means inhibition above about 30%; further: 0% = vehicle wells with enzyme and 100% = no enzyme wells
Sa ugtP lethal – compounds lethal to S. aureus RN4220 ugtP deletion mutant; OD600 growth, 16 h; actives 0.54% (n = 330,000); growth inhibition, % (test concentration not listed); in the data active means growth inhibition above about 68%;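 further: plate controls were untreated wells for no effect and antibiotic for full effect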
Sa RN4220 lethal – S. aureus RN4220 growth inhibition; AID 1259311; OD600, 16 h; actives 0.33% (n = 330,000); inhibition, % (no concentration beside the values); in the data active means inhibition above about 85%;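 further: plate controls were untreated cells for no effect and reference antibiotic for full effect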
BJeLR lethal – BJeLR cell viability loss; BJeLR (HRASV12) viability, CellTiter-Glo ATP luminescence, 48 h; inhibition, % (concentration not given with the values); actives 0.17% (n = 300,000); AID 1554; in the data active means inhibition above about 50%
The depositor's hits bear a star.

Results for Cc1cc(C)c(S(=O)(=O)N2CCC(C(=O)NCc3ccc(Cl)cc3Cl)CC2)c(C)c1 ?
PfHsp40 yeast: 38*; CCHF vOTU inh: 0; Sa ugtP lethal: -21; Sa RN4220 lethal: -13; BJeLR lethal: 0

What do the screens show for `O=C(Cn1nc(CNc2ccc(Cl)cc2)[n+]2c1CCCCC2)c1ccc(Br)cc1`?
PfHsp40 yeast: 0; CCHF vOTU inh: 16; Sa ugtP lethal: 98*; Sa RN4220 lethal: 89*; BJeLR lethal: -9

What do the screens show for `Cc1noc(C)c1NC(=O)N(C)CC1Oc2ccc(NC(=O)Nc3ccc4c(c3)OCO4)cc2C(=O)N(C(C)CO)CC1C` (stereo not drawn)?
Sa ugtP lethal: 0; Sa RN4220 lethal: 1

What do the screens show for `CC(NC(=O)c1nc[nH]c1C(=O)NC(c1ccccc1)c1ccccc1)C(=O)OCc1ccccc1` (stereo not drawn)?
Sa ugtP lethal: 0; Sa RN4220 lethal: 0

What do the screens show for `CC(=O)OCC1=C(C(=O)O)N2C(=O)C(NC(=O)c3ccc(COc4cccc(Cl)c4Cl)o3)C2SC1` (stereo not drawn)?
PfHsp40 yeast: 2; CCHF vOTU inh: 9; Sa ugtP lethal: 100*; Sa RN4220 lethal: 100*; BJeLR lethal: 1

How did O=C(NNC(=O)c1ccccc1OCc1ccc(F)cc1)c1ccccc1O do in these assays?
PfHsp40 yeast: 43*; CCHF vOTU inh: 10; Sa ugtP lethal: 6; Sa RN4220 lethal: 2; BJeLR lethal: 28

How did Cc1cccc(NC(=O)CCC(=O)NN=Cc2ccco2)c1C do in these assays?
Sa ugtP lethal: 1; Sa RN4220 lethal: -2

What do the screens show for `C[n+]1c(-c2ccccc2)cc(CCCCc2cc(-c3ccccc3)[n+](C)c(-c3ccccc3)c2)cc1-c1ccccc1`?
PfHsp40 yeast: 0; CCHF vOTU inh: -10; Sa ugtP lethal: 77; Sa RN4220 lethal: 93*

Results for CCC(C)Sc1cccc(-c2nc3cnccn3c2NC2CCCCC2)c1 (stereo not drawn) ?
PfHsp40 yeast: 40*; CCHF vOTU inh: 13; Sa ugtP lethal: 2; Sa RN4220 lethal: -19

What do the screens show for `O=C(O)COc1ccccc1C=NNC(=O)c1ccc2c(c1)OCCO2`?
Sa ugtP lethal: -1; Sa RN4220 lethal: 2

Results for CCOC(=O)C1C2COc3ccc(Cl)cc3C2N2C(=O)c3ccc(Cl)cc3NC(=O)[C@@]12C (stereo partly drawn) ?
Sa ugtP lethal: -39; Sa RN4220 lethal: -7

How did COC(=O)Cc1cc(=O)n(-c2ccccc2)[nH]1 do in these assays?
PfHsp40 yeast: 51*; CCHF vOTU inh: -7; Sa ugtP lethal: 2; Sa RN4220 lethal: 2; BJeLR lethal: -2

What do the screens show for `O=C(Nn1c(SCc2ccc(F)cc2)nc2ccsc2c1=O)c1ccccc1`?
PfHsp40 yeast: 3; CCHF vOTU inh: -3; Sa ugtP lethal: 76; Sa RN4220 lethal: 83*; BJeLR lethal: -2

How did O=C(NC(=S)Nc1ccccc1N1CCCC1)c1cccc(F)c1 do in these assays?
PfHsp40 yeast: -1; CCHF vOTU inh: 5; Sa ugtP lethal: 79; Sa RN4220 lethal: 4; BJeLR lethal: -14

How did CN(C)Cc1c(C(=O)NN=Cc2ccc(OCc3c(F)cccc3Cl)cc2)nnn1-c1nonc1N do in these assays?
Sa ugtP lethal: -6; Sa RN4220 lethal: 0

Results for CC1C=C(C(=O)NC2CC2)OC(OCc2ccc(CO)cc2)C1 (stereo not drawn) ?
Sa ugtP lethal: 0; Sa RN4220 lethal: 8

Results for Cc1ccc(-c2csc(NN=Cc3ccco3)n2)cc1 ?
Sa ugtP lethal: 1; Sa RN4220 lethal: 2

What do the screens show for `CCOC(=O)c1c(/N=C/c2c(O)n(-c3ccccc3F)c(=S)[nH]c2=O)sc2c1CCCC2`?
PfHsp40 yeast: 2; CCHF vOTU inh: -2; Sa ugtP lethal: -1; Sa RN4220 lethal: -18; BJeLR lethal: -3

Results for CC1CN(C(C)CO)C(=O)c2cc(NC(=O)NC3CCCCC3)ccc2OC1CN(C)C(=O)NC1CCCCC1 (stereo not drawn) ?
Sa ugtP lethal: -8; Sa RN4220 lethal: -2

Results for O=C(Nc1cccnc1)c1ccc2ccccc2c1O ?
PfHsp40 yeast: 173*; CCHF vOTU inh: 6; Sa ugtP lethal: 7; Sa RN4220 lethal: 9; BJeLR lethal: 4

Results for COc1ccc(Cc2nc(-c3ccc(NC(=O)c4cccnc4)cc3)no2)cc1 ?
PfHsp40 yeast: 0; CCHF vOTU inh: 4; Sa ugtP lethal: -4; Sa RN4220 lethal: -2; BJeLR lethal: 90*

Results for Cc1ccccc1NC(=O)CSc1nc(N)c(C#N)c(-c2cccs2)c1C#N ?
PfHsp40 yeast: 0; CCHF vOTU inh: 9; Sa ugtP lethal: 1; Sa RN4220 lethal: 3; BJeLR lethal: 3

What do the screens show for `CCOc1cc(/C=C2\C(=O)N(c3ccc(C(N)=O)cc3)N=C2C)ccc1OC(=O)c1cccs1`?
PfHsp40 yeast: 0; Sa ugtP lethal: 6; Sa RN4220 lethal: 14; BJeLR lethal: 15

Results for CC(C)CCOC(=O)C[N+](C)(C)CCOC1CC2CCC1(C)C2(C)C (stereo not drawn) ?
PfHsp40 yeast: -1; CCHF vOTU inh: 7; Sa ugtP lethal: 101*; Sa RN4220 lethal: 45; BJeLR lethal: 3

Results for CCCNC1C(=O)N2C(C(=O)OCCC)=C(C)CSC12 (stereo not drawn) ?
Sa ugtP lethal: -1; Sa RN4220 lethal: 2

Results for N#CCCn1cc(C(=O)Nc2ccccc2Cl)c(-c2ccc(F)cc2)n1 ?
PfHsp40 yeast: 47*; CCHF vOTU inh: -2; Sa ugtP lethal: 9; Sa RN4220 lethal: 7; BJeLR lethal: -8

Results for Cc1ccc(S(=O)(=O)NC(=O)NCc2ccc3c(c2)OCO3)cc1 ?
PfHsp40 yeast: 55*; CCHF vOTU inh: 8; Sa ugtP lethal: 5; Sa RN4220 lethal: 6; BJeLR lethal: -3

How did COC(=O)[C@@]1(Cc2ccc(OC)cc2)C2c3cc(C(=O)N(C)C)n(CCc4ccc(OC)c(Br)c4)c3CC2CN1C(=O)c1ccccc1 (stereo partly drawn) do in these assays?
Sa ugtP lethal: 7; Sa RN4220 lethal: -7

How did Cc1cccc(C(=O)ON=C(N)Cc2ccc([N+](=O)[O-])cc2)c1 do in these assays?
Sa ugtP lethal: -8; Sa RN4220 lethal: 1

Results for CCOc1cc(C=NO)cc(Cl)c1OCC ?
Sa ugtP lethal: 23; Sa RN4220 lethal: 2

What do the screens show for `C=C(C)COc1ccc(-c2[nH]ncc2-c2ccccc2)c(O)c1`?
PfHsp40 yeast: 519*; CCHF vOTU inh: 10; Sa ugtP lethal: 84*; Sa RN4220 lethal: -16; BJeLR lethal: 4

How did CCN1/C(=C/c2sc(-c3ccccc3C)c[n+]2C)Sc2ccccc21 do in these assays?
PfHsp40 yeast: 312*; CCHF vOTU inh: -10; Sa ugtP lethal: 101*; Sa RN4220 lethal: 100*; BJeLR lethal: 17

Results for CC(=NN1CCN(Cc2ccc(C)cc2)CC1)c1ccco1 ?
Sa ugtP lethal: 0; Sa RN4220 lethal: 1

Results for C=CCN1C(=O)CSC1=NS(=O)(=O)c1ccc(Cl)cc1 ?
Sa ugtP lethal: 6; Sa RN4220 lethal: 5
